Sfp PPTase inh = inhibitors of Bacillus subtilis Sfp phosphopantetheinyl transferase; Q9F4F7; Biochemical Sfp PPTase activity, qHTS; Potency, µM, inactives show largest response in the series, negative = inhibition, usual class: inhibitors; 3.5% of 310,000 active;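 also: the enzyme is Sfp with the accession as filed and its product quenches rhodamine fluorescence; 0% = enzyme reaction without inhibitor and -100% = no enzyme wells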
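With Hepes-Na pH 7.6 buffer containing 10 mM MgCl2, Sfp (15 nM) modified BHQ-2-YbbR (12.5 uM) using rhodamine-CoA (5 uM). Two reads 30 minutes apart at 525/598 nm yielded each well's rate.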
RORg inh = blocks mouse ROR gamma transcriptional activity; Potency, µM (highest dose often 53.6 µM), inactives show at the highest dose activity change, negative = inhibition, hits mostly inhibitors; AID 2551; 5.4% of 310,000 active; Drosophila S2 Gal4-RORgamma UAS-luciferase reporter, 20 h; also: % is scaled to controls: 0 for no effect and ±100 for the full control effect; nearly all actives have a fitted effect of over 60% in size
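A Gal4/UAS one-hybrid system in insect cells: metallothionein-promoter Gal4–ROR gamma fusion plus Photinus luciferase reporter. Copper sulfate 700 uM final, 20 hr ambient incubation, luminescent detection after 10 min with reagent.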
PINK1 expr mod = changes PINK1 expression; Potency, µM (highest dose often 76.6 µM), inactives show at the highest dose activation (PINK1 increase), actives largely listed as activators; 0.2% of 410,000 active; PINK1 immunofluorescence, high-content cytometry, 24 h; AID 624263; active = well fitted activation curve with a large enough effect; inconclusive = small, poorly fitted or top-dose-only effect; cell line not stated here; also: % of control where 0% means no effect; nearly all actives have a fitted effect of over 65% in size
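A stable cell line was treated with compounds at 5 concentrations for 24 hours, with CCCP as control. PINK1 levels and mitochondrial localization were measured by immunofluorescence with mitochondrial, cell and nuclear markers after fixation, read by laser-scanning cytometry.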
Epigenetic derep = derepresses silenced GFP reporter in murine cells | murine LDR cells, GFP reporter derepression, 30 h | 0.2% of 280,000 active | AID 1865 | Potency, µM (doses to about 53.9 µM), without a hit: at the highest dose GFP activation, hits mostly activators; also: % of control where 0% means no effect; nearly all actives have a fitted effect of over 60% in size
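Derepression of a silenced CMV-GFP reporter in murine LDR cells is scored by enumerating GFP-positive cells with a laser-scanning microplate cytometer after 30 hours of treatment at 37 C.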
ClpP mod = qHTS Assay for Activators of ClpP. ATP-dependent Clp protease proteolytic subunit (Bacillus subtilis (strain 168)), P80244. purified B. subtilis ClpP, FRET peptide cleavage, 20 min. Potency, µM (highest dose often 57.5 µM), for the others: at the top dose activity change, negative = active. 1.9% of 340,000 active; active = well fitted falling curve with a large enough effect; inconclusive = small, poorly fitted or top-dose-only effect; inactive = no such curve, though single readings can be large or run the other way; also: the source files actives as falling curves though it sought activators and does not explain the sign; nearly all actives have a fitted effect of over 65% in size
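Buffer: 100 mM Tris/HCl pH8, 100 mM KCl, 0.05% low protease BSA, 2.5% glycerol, 0.01% Tween-20. ClpP 10 microg/mL final; 20 min RT; delta FRET normalized to ADEP and DMSO controls.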
VP16 counter = inhibits Gal4-VP16 luciferase reporter, ROR gamma counter-screen; Drosophila S2 Gal4-VP16 UAS-luciferase, luminescence, 20 h; 3.5% of 310,000 active; Potency, µM (highest dose often 53.6 µM), for inactives: at the top dose activity, negative = inhibition, actives largely listed as inhibitors;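 also: Gal4-VP16 expression switched on by copper sulfate through the metallothionein promoter; % is scaled to controls: 0 for no effect and ±100 for the full control effect; nearly all actives have a fitted effect of over 50% in size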
* hit, by the source's call; [ ] = another dose, or the depositor's remark. This is a sample that favours compounds with a hit; in the whole collection about 8.1% have one here. Unless noted, calls follow the shape of the dose curve; as a rule, active = well fitted curve in the direction sought with a large enough effect; inconclusive = small, poorly fitted or top-dose-only effect, or another doubt; inactive = no such curve, though single readings can be large; an effect the other way counts as inactive or inconclusive. Potency is read from the fitted curve at half-maximal effect.

What do the screens show for `CCc1ccccc1NC(=O)c1ccc(Cn2nc(N3CCN(c4ccccc4)CC3)ccc2=O)o1`?
PINK1 expr mod: 1%; Epigenetic derep: -2%; ClpP mod: -2%

What do the screens show for `C(=C\c1cnc2ccccc2n1)/c1ccc2c(c1)OCO2`?
PINK1 expr mod: 2%; ClpP mod: -10%

Results for CCOC(=O)c1sc(NC(=O)c2cc3c(s2)CCC(C)C3)nc1C (stereo not drawn) ?
Sfp PPTase inh: -5%; RORg inh: 0.25µM*; PINK1 expr mod: 14%; Epigenetic derep: -3%; ClpP mod: inconclusive; VP16 counter: 0%

What do the screens show for `Cc1c(C(=O)OCC(=O)NC2CCCCC2)oc2ccccc12`?
PINK1 expr mod: 8%; ClpP mod: -6%

How did CCOC(=O)CC1CCCCN1C(=O)c1cc(COc2cccc3cnccc23)on1 (stereo not drawn) do in these assays?
Sfp PPTase inh: 11%; RORg inh: inconclusive; PINK1 expr mod: 1%; ClpP mod: 4%; VP16 counter: 4µM*

How did CC(=O)Nc1ccc(Nc2nc(Nc3ccc(Cl)cc3)nc(N3CCOCC3)n2)cc1 do in these assays?
PINK1 expr mod: 9%; ClpP mod: -14%

How did Cc1cc(C)cc(/C=C/C2OCC(O)C2Oc2ccc(C3CCCC3)cc2)c1 (stereo not drawn) do in these assays?
Sfp PPTase inh: 7%; RORg inh: 1%[10 µM]; Epigenetic derep: 1%[10.1 µM]; VP16 counter: -3%[10 µM]

What do the screens show for `CCOC(=O)c1c(NC(=O)c2ccncc2)sc(C)c1C`?
Sfp PPTase inh: 22µM*; RORg inh: -15%; PINK1 expr mod: 3%; Epigenetic derep: 0%; ClpP mod: 1%; VP16 counter: 6%

Results for Fc1cccc(CSc2ccc(-c3ccco3)nn2)c1 ?
Sfp PPTase inh: 16µM*; RORg inh: 31%; PINK1 expr mod: -1%; Epigenetic derep: 1%; ClpP mod: -4%; VP16 counter: 10%

What do the screens show for `CCOC(=O)N1CCC(c2cc(=O)n3[nH]c(-c4ccccc4)cc3n2)CC1`?
Sfp PPTase inh: 9%; RORg inh: 29%; PINK1 expr mod: 3%; Epigenetic derep: 0%; ClpP mod: 4%; VP16 counter: -8%

How did CCCCCCCCn1cnc2c(N)c(C)c(C)cc21 do in these assays?
Sfp PPTase inh: -9%; RORg inh: 10µM*; PINK1 expr mod: 9%[38.3 µM]; Epigenetic derep: 5%; ClpP mod: 0%; VP16 counter: inconclusive

Results for O=c1c(=O)n(-c2ccccc2)ccn1Cc1cccc(C(F)(F)F)c1 ?
PINK1 expr mod: 0%; Epigenetic derep: 1%; ClpP mod: 0%

Results for COC(=O)c1ccccc1NC(=O)Cc1nc(-c2ccc(OC)cc2)no1 ?
PINK1 expr mod: 2%; Epigenetic derep: -2%; ClpP mod: 28µM*

How did Cc1cc(=O)[nH]c(SCc2nc3ncccn3c2Br)n1 do in these assays?
Sfp PPTase inh: 12%; RORg inh: 8%; PINK1 expr mod: 3%[38.3 µM]; Epigenetic derep: 0%; ClpP mod: 28µM*; VP16 counter: 7%

What do the screens show for `NNC(=O)c1ccc(C(=O)N(c2ccccc2)c2ccccc2)cc1`?
PINK1 expr mod: 4%; ClpP mod: -29%

How did COc1ccc(-c2cc(C(F)(F)F)nc(SCC(=O)Nc3ccc(O)cc3)n2)cc1OC do in these assays?
PINK1 expr mod: 1%; Epigenetic derep: -1%; ClpP mod: -18%

What do the screens show for `Cc1ccc2ncc(C(=O)Nc3ccc(F)cc3F)c(=O)n2c1`?
PINK1 expr mod: 2%; Epigenetic derep: 0%; ClpP mod: 0%

What do the screens show for `COC(=O)c1ccccc1NC(=O)COc1ccccc1C(=O)Nc1ccccc1`?
PINK1 expr mod: 0%; ClpP mod: -16%

How did Cc1ccc(-c2noc(-c3ccc(N4CCOCC4)c([N+](=O)[O-])c3)n2)cc1 do in these assays?
PINK1 expr mod: 1%; Epigenetic derep: 5%; ClpP mod: 0%

How did Cc1nc2cccnc2n1-c1cccc(C(=O)N2CCN(c3ccc(Cl)cc3)CC2)c1 do in these assays?
PINK1 expr mod: 0%; Epigenetic derep: 2%; ClpP mod: 0%

Results for COc1ccc(C2(CNC(=O)/C=C\c3ccco3)CCCC2)cc1OC ?
Sfp PPTase inh: 18µM*; RORg inh: inconclusive; PINK1 expr mod: 1%; Epigenetic derep: 3%; ClpP mod: 0%; VP16 counter: inconclusive

How did Cc1cccc(NCC(=O)NNC(=S)Nc2ccccc2)c1 do in these assays?
Sfp PPTase inh: 26%; RORg inh: 11µM*; PINK1 expr mod: -1%; Epigenetic derep: -8%; ClpP mod: -1%; VP16 counter: inconclusive

How did CCOC(=O)c1c(NC(=O)COC(=O)c2ccncc2)sc(C)c1C do in these assays?
Sfp PPTase inh: 79µM*; RORg inh: -1%; PINK1 expr mod: 0%; Epigenetic derep: 0%; VP16 counter: -10%

What do the screens show for `CCC(C)c1ccc(OCC(=O)Nc2ccc(-c3nc4ncccc4o3)cc2)cc1` (stereo not drawn)?
PINK1 expr mod: -1%; Epigenetic derep: 2%; ClpP mod: inconclusive

What do the screens show for `COc1ccc(C(=O)NCc2nnc(SCC(=O)Nc3ccccc3)n2-c2ccc(F)cc2)cc1`?
PINK1 expr mod: 0%; Epigenetic derep: 2%; ClpP mod: 0%

What do the screens show for `O=C(OCn1ncc(Cl)c(Cl)c1=O)c1ccccc1Cl`?
Sfp PPTase inh: 5%; RORg inh: -89%; PINK1 expr mod: -3%; Epigenetic derep: 0%; ClpP mod: -2%; VP16 counter: 13µM*

How did CCN(CC)C(=O)CSC1=Nc2ccccc2C2=NC(c3ccccc3)C(=O)N12 (stereo not drawn) do in these assays?
Sfp PPTase inh: 6%; RORg inh: -20%; PINK1 expr mod: 1%; Epigenetic derep: -1%; ClpP mod: 16µM*; VP16 counter: 1%

From PubChem
